Out of some 370,000 compounds screened, about 4,800 (1.3%) were called active.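 The calls were made as follows: active = inhibition above about 21% made by adding two undisclosed values (limit read from the data); inactive = the rest.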 This excerpt belongs to a sample that is enriched for actives.

Protein arginine N-methyltransferase 1 (Homo sapiens), sequence (Q99873 whole entry, looked up): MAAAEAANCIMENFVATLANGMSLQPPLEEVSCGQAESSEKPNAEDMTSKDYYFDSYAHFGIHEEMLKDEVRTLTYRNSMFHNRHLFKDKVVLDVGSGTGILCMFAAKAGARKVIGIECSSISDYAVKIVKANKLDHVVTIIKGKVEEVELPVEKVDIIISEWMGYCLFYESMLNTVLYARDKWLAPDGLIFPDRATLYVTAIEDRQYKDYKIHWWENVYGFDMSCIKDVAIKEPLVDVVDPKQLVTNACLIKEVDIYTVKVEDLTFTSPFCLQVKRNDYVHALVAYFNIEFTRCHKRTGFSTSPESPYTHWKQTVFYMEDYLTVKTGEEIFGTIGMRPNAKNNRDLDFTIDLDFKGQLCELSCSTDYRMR

This assay addresses Protein arginine N-methyltransferase 1 (Homo sapiens) (UniProt Q99873). In words: PRMT1 methyltransferase inhibitors, primary screen, biochemical, fluorescence polarization (AID 652257). The settings on record: recombinant PRMT1, activity-based probe fluorescence polarization; at 2.79 µM; active compounds read high. In general terms: Fluorescence polarisation rises when a labelled molecule tumbles more slowly, as on binding a larger partner.
The inhibition is the change of the read-out against control, counted positive when it falls. For the compound `O=C(O)c1cc(S(=O)(=O)N2CCCCCC2)c(Cl)cc1Cl`, the inhibition is -2.22% (inactive).
Take `NS(=O)(=O)c1ccc(NC(=S)NNC(=O)c2cccs2)cc1`: the inhibition is 0.74% (inactive).
In the case of `O=C(OC12CCCN(C1)/C(=C/c1ccccc1)C2)c1ccco1` (stereo unspecified), the inhibition is -3.75% (inactive).
With `C=CCN1[C@H](CC(C)C)COc2cccc(N3CCCC3)c2S1(=O)=O`, the inhibition was 11.6% (inactive).
For `N#CC1=C(N)Oc2c(sc3ccccc23)C1c1ccco1` (stereo unspecified), the inhibition is 26.8% (active).
On to `C=CCN1C(=O)[C@H](CC(=O)N2CCN(C(=O)OCC)CC2)[C@@]2(C(=O)OCC)CCCC=C12`, for which the inhibition was 0.65% (inactive).
In the case of `Cc1cc(C)cc(C(=O)NC2C(=O)N3C(C(=O)O)=C(CSc4nnc(C)s4)CSC23)c1` (stereo unspecified), the inhibition is 39.9% (active).
In the case of `COc1ccc(-n2c(SCC(=O)Nc3ccc4c(c3)OCCO4)nnc2-c2ccc(Cl)cc2)cc1`, the inhibition was -2.7% (inactive).
Take `COC(=O)c1cc(S(=O)(=O)N2CCN(C(=O)C3CCCO3)CC2)cn1C` (stereo unspecified): the inhibition is -1.95% (inactive).
With `Cc1sc2nc(CSCC(=O)Nc3c(Cl)cccc3Cl)[nH]c(=O)c2c1C` the figure was 13.1% (inactive); with `C[C@@H]1ON(C)[C@H]2C[C@H]3c4[nH]c5cccc(-c6ccc7c(c6)OCO7)c5c4CCN3C[C@@H]12`, -2.89% (inactive).
For `CC(C)(C)OC(=O)NCCc1ccccc1/C=C/S(=O)(=O)NCc1ccc(F)cc1` the value was 0.24% (inactive); for `O=C(Nc1cccc(F)c1)c1cc(-c2ccco2)nc2ccccc12`, 30.3% (active); for `O=S(=O)(c1ccc(SCc2ccc(Br)cc2)nc1)N1CCOCC1`, 0.76% (inactive).
For `COC(=O)C1CN(CCc2ccccc2)CCS(=O)(=O)N1Cc1cccc(Cl)c1` (stereo unspecified), the inhibition was 4.71% (inactive).
With `COC(=O)C1CN(Cc2ccc(F)cc2)CCS(=O)(=O)N1Cc1ccc(Cl)cc1` (stereo unspecified) the figure was 0.79% (inactive).
On to `OCCN1CCN(C(=S)c2ccc(-c3ccccc3)cc2)CC1`, for which the inhibition is 32% (active).
For `COc1ccc(C2NC(=O)C(=O)/C2=C(\O)c2ccc(Cl)cc2)cc1OC` (stereo unspecified) the value was 1.92% (inactive).
On to `COC(=O)[C@]12C[C@H](CC(=O)N3CCOCC3)C(=O)N(Cc3ccc(Cl)cc3Cl)C1=C[C@H](C(C)C)O[C@@H]2C1CC1`, for which the inhibition was 3.55% (inactive).
For `Cc1cccc(N2CCC(NCc3c(C(=O)N4CCCCC4)nc4c(C)cccn34)CC2)c1`, the inhibition was 7.11% (inactive).
For `CC(=O)N1CCN(C(=O)c2cc(-c3ccc(C)o3)nc3ccccc23)CC1` the value was 32.5% (active); for `CN1C[C@]2(C=C3CCCCC3n3c(=O)n(-c4ccccc4)c(=O)n32)N=C1NC(=O)c1ccccc1` (stereo partly specified), 1.11% (inactive).
As to `COc1ccc(CN2C(=O)CC(Cc3ccc(C)cc3)C2=O)cc1OC` (stereo unspecified), the inhibition was 2.37% (inactive).
With `Cc1cc(C)c2nc(-c3ccco3)cc(C(=O)O)c2c1`, the inhibition is 36.4% (active).
Take `Cc1ccccc1N1CC(C(=O)Nc2nnc(SCCC3OCCO3)s2)CC1=O` (stereo unspecified): the inhibition was 5.12% (inactive).
Take `O=C(CSc1nc2ccccc2s1)NN=Cc1ccc(O)cc1O`: the inhibition is -0.64% (inactive).
`COc1ccc(CN2CCN(Cc3cn(C)nc3-c3ccccc3)CC2CCO)c(C)c1C` (stereo unspecified): the inhibition is 0.32% (inactive).
For `CCc1ccccc1NC(=S)Nc1cc(OC)c(NC(=O)C(C)C)cc1OC` the value was 22.1% (active).
As to `COc1ccccc1C(=O)NN1C(=O)C2C3C=CC(O3)C2C1=O` (stereo unspecified), the inhibition was 35.6% (active).
Regarding `c1cncc(CNc2ccnc(-c3ccc4c(c3)OCO4)n2)c1`, the inhibition is -4.36% (inactive).
For `Cc1ccc(N/N=C2\COC(C)(C)CC2=O)cc1` the value was -2.4% (inactive); for `CSc1ccc(C=Nn2c(-c3ccc(F)cc3)n[nH]c2=S)cc1`, 21.3% (active).
On to `Cc1cc(C(=O)OCC(=O)N2C(C)CCCC2C)c2ccccc2n1` (stereo unspecified), for which the inhibition was 7.6% (inactive).
`CCOC(=O)c1ccn(S(=O)(=O)c2ccc(C)cc2)c1-c1ccccc1`: the inhibition is -3.46% (inactive).
For `CCCCNC(=O)C[C@H]1C[C@@]2(C(=O)OC)C(=C[C@H](COCc3ccccc3)O[C@@H]2C)N(Cc2ccc(Cl)cc2Cl)C1=O` the value was -3.14% (inactive); for `O=C(O)CCN1C(=O)CC2(CCCCC2)C1=O`, 0.48% (inactive).
With `COC(=O)C1CN(CCc2ccccc2)CCS(=O)(=O)N1Cc1ccc(F)cc1` (stereo unspecified) the figure was 0.22% (inactive).
As for `CC1CCC(NS(=O)(=O)c2ccc3c(c2)CC(=O)N3)CC1` (stereo unspecified), the inhibition is 2.71% (inactive).
With `Cc1cc(NS(=O)(=O)c2ccc(NC(=O)CSc3nnc(SCc4ccc(F)cc4)s3)cc2)nc(C)n1`, the inhibition is 1.42% (inactive).
With `CC(CCN1CCC(C(O)(c2ccccc2)c2ccccc2)CC1)Oc1ccc([N+](=O)[O-])cc1Cl` (stereo unspecified) the figure was -5.87% (inactive); with `O=C(O)c1ccc(NN=CC2=C(N3CCOCC3)/C(=C/c3ccccc3)CC2)cc1`, 23.8% (active).
`c1ccc(C2CNCc3c2ccc2ccccc32)cc1` (stereo unspecified): the inhibition was 2.21% (inactive).
`COc1cccc(NC(=O)CN(C)C(=O)c2cc(Cl)nc3ccccc23)c1`: the inhibition was -4.52% (inactive).
Take `NS(=O)(=O)c1ccc(NC(=S)NC(=O)c2cccnc2)cc1`: the inhibition is 0.33% (inactive).
On to `CC1CC1C(=O)OCC(=O)Nc1cccc(F)c1` (stereo unspecified), for which the inhibition was 2.32% (inactive).
With `COc1ccc(NC(=O)CSc2nnc(Cc3ccccc3)c(=O)n2N)cc1` the figure was 31.4% (active); with `CCc1c(C)nc(N)n2c(SCC(=O)NC3CCCCC3)nnc12`, -2.99% (inactive).
Regarding `CC(=O)N1CCN(C(=O)c2cc(-c3ccc(Cl)s3)nc3ccccc23)CC1`, the inhibition was 2.92% (inactive).
With `COc1cccc(CNC(=O)C2CCCN(c3nc4ccccc4o3)C2)c1OC` (stereo unspecified), the inhibition was -1.5% (inactive).
`COc1ccc(CN2C/C(=C/c3ccccc3)N3C(=O)C[C@@H](c4ccccc4)N=C23)c(OC)c1`: the inhibition is 0.52% (inactive).
In the case of `O=S(=O)(Nc1n[nH]c(C(F)(F)F)n1)c1ccccc1`, the inhibition was -0.91% (inactive).
In the case of `CN(C)C(=S)N=c1ssc(=S)n1Cc1ccco1`, the inhibition was 27% (active).
As to `Cc1c[nH]c2cccc(-c3ccc(Cl)cc3)c12`, the inhibition is -0.29% (inactive).
With `COc1ccccc1Oc1ccc(N/C=C2/CCCC2=O)cc1` the figure was -1.7% (inactive); with `Cn1c(=O)[nH]c(=O)c2c1[nH]c(=S)n2Cc1ccccc1`, 4.37% (inactive).
As for `CCc1ccc(N(C(=O)c2csnn2)C(C(=O)NC2CCCCC2)c2ccncc2)cc1` (stereo unspecified), the inhibition was 0.98% (inactive).

For the origin of these results see PubChem BioAssay AID652257 (The Scripps Research Institute Molecular Screening Center, 2013).
